From PubChem BioAssay (NCI)
This is part of a sample that, as a whole, favours compounds with a hit. Of some 83,000 tested, about 20% had one in any assay.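 Activity criterion: percent growth below 10, measured after cells in 96-well plates were exposed to a single compound concentration for 48 hours.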 Values without a mark were called inactive. Activity calls are given as the source filed them.

Key:
Assay in all cases: NCI-60 one-dose screen, 48 h (100 = growth as untreated, 0 = no growth, -100 = all killed)
Conditions in all cases: 10 µM unless noted
[1] = tested on: NCI-H23 lung
[2] = tested on: NCI-H226 lung
[3] = tested on: NCI-H322M lung
[4] = tested on: HOP-62 NSCLC
[5] = tested on: NCI-H460 lung
[6] = tested on: HOP-92 NSCLC
[7] = tested on: NCI-H522 lung
[8] = tested on: A549/ATCC NSCLC
[9] = tested on: 786-0 renal
[10] = tested on: COLO 205 colon

Compound	growth [1]	growth [2]	growth [3]	growth [4]	growth [5]	growth [6]	growth [7]	growth [8]	growth [9]	growth [10]
COc1cc(OC)c(/C=C/S(=O)(=O)Cc2ccc(OC)c(NCC(=O)O)c2)c(OC)c1	31.9%	61.1%	47.1%	12.6%	1.56% (active)	43.9%	-18% (active)	9.08% (active)	21.9%	-62.1% (active)
COCCN1CCN(Cc2ccc(-c3n[nH]c4c3C(=O)c3c(NC(=O)NN5CCOCC5)cccc3-4)cc2)CC1	-33.7% (active)	6.04% (active)	-13.1% (active)	-30.7% (active)	-68.7% (active)	39.7%	-34.1% (active)	-42.4% (active)	5.39% (active)	-64.5% (active)
Clc1ccc(Nc2nccc(Nc3ccc4[nH]ncc4c3)n2)cc1	45.7%	28.2%	74.8%	65.5%	41%	-0.955% (active)	20.8%	50.2%	57.4%	42.2%
Cc1cc(Nc2ncnc3ccc(NC4=NC(C)(C)CO4)cc23)ccc1Oc1ccn2ncnc2c1	35.6%	47%	5.34% (active)	22.3%	26.9%	9.05% (active)	6.43% (active)	20.7%	29.7%	-60.7% (active)
CCN(CC)CCNc1ccc(N=Nc2cnc3ccccc3c2)c2ccccc12	-92.6% (active)	-73.6% (active)	10.8%	-84.6% (active)	-78.8% (active)	-82.4% (active)	-87.2% (active)	-97.9% (active)	-87.9% (active)	-82.2% (active)
Cc1ccc(-n2nc(C(C)(C)C)cc2NC(=O)NCc2cc(F)ccc2Oc2ccc3c(cnn3CCO)c2)cc1	20.8%	21.1%	21.6%	26.1%	25.8%	19.5%	4.27% (active)	19.4%	29.1%	-13% (active)
Cc1c(NC(=O)OC[C@@H]2COCCN2)cn2ncnc(Nc3ccc4c(cnn4Cc4cccc(F)c4)c3)c12	-12.9% (active)	-1.69% (active)	-1.86% (active)	-25% (active)	4.49% (active)	-12.7% (active)	-30.4% (active)	-9.38% (active)	0.0698% (active)	-45.4% (active)
C=C1C(=O)O[C@H]2[C@H]1CC/C(Cn1cc(-c3cc(C)c(C)cc3C)nn1)=C\CC[C@@]1(C)O[C@@H]21	-61.3% (active)	-65.2% (active)	68.3%	55.7%	36.5%	-79% (active)	-64.2% (active)	26%	-77.5% (active)	-70.5% (active)
COc1cc(C(=O)NNC(=O)c2ccc(NC(=O)CCl)cc2)cc(OC)c1OC	78.9%	95.5%	88.5%	72.7%	99.5%	99%	-34.4% (active)	77%	95.3%	106%
Cc1nc(-c2cn3c(n2)-c2ccc(-c4cnn(C(C)(C)C(N)=O)c4)cc2OCC3)n(C(C)C)n1	54.5%	32.7%	2.09% (active)	31.2%	18.7%	0.115% (active)	36.1%	8.09% (active)	7.76% (active)	13.5%
CCCCCCCC(=O)SCC/C=C/[C@@H]1CC(=O)NCc2cccc(n2)C2=N[C@@](C)(CS2)C(=O)N[C@@H](C(C)C)C(=O)O1	2.23% (active)	-9.02% (active)	-5.77% (active)	-22.2% (active)	5.88% (active)	-5.42% (active)	-12.7% (active)	0.749% (active)	10.8%	-61.8% (active)
CN(C)C1CCN(C(=O)c2ccc(NC(=O)Nc3ccc(-c4nc(N5CCOCC5)nc(N5CCOCC5)n4)cc3)cc2)CC1	8.52% [2.5 µM] (active)	-18.2% [2.5 µM] (active)	-30.3% [2.5 µM] (active)	-21.5% [2.5 µM] (active)	6.4% [2.5 µM] (active)	-32% [2.5 µM] (active)	8.88% [2.5 µM] (active)	-25.2% [2.5 µM] (active)	-10.7% [2.5 µM] (active)	-31.4% [2.5 µM] (active)
C[C@@H](C[C@H](CCO)c1cc(C(F)(F)F)cc(C(F)(F)F)c1)c1ccc2ccccc2c1	85.3%	91.1%	99.1%	85.6%	106%	96.5%	76.7%	87.7%	87.5%	97%
COc1ccc(-c2cnc(-c3ccc(Cl)cc3)[nH]2)cc1OC	99.2%	88.3%	120%	94.3%	100%	25.8%	105%	105%	100%	98.7%
C[C@@]1(C(=O)Nc2ccc(F)nc2)CCCN1c1nc(Nc2cc(C3CC3)[nH]n2)c2cccn2n1	20.5%	30.1%	15.3%	11.3%	14.5%	-45.5% (active)	40.9%	21.9%	5.48% (active)	-49.3% (active)
C=CCC(=O)N[C@H](/C=C/C(=O)O)Cc1ccc(-c2cc(Cl)cc(Cl)c2)cc1	92.7%	86.2%	101%	82%	99.6%	96.4%	70.7%	76.9%	98.4%	95.7%
